# PubChem BioAssay (Tox21)
# Records with an inconclusive call do not appear. Entries that show only a call come without a potency. Activity calls are given as the source filed them. Calls come from the whole dose curve; as a rule, active = well fitted curve in the direction sought with a large enough effect in the repeat runs; inconclusive = weak or mixed curves; inactive = no such curve, though single readings can be large; an effect the other way counts as inactive or inconclusive.
# System: not listed separately
# Assay: qHTS assay to identify aromatase inhibitors - cell viability counter screen (AID 743084);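 note: cells stimulated with testosterone during compound exposure; nearly all actives have a fitted effect of over 55% in size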
# Conditions: MCF-7 aro ERE viability, CellTiter-Fluor, 24 h; series mostly up to 70.3 µM
# Potency is the fitted concentration of half-maximal effect.
row,SMILES,Potency
1,Oc1ccc(N=Nc2ccccc2)cc1,31 µM (active)
2,CCCCCCCCCCCCCCCCCC[N+](C)(C)Cc1ccccc1,49 µM (active)
3,COc1ccc(C(=O)/C(Br)=C\C(=O)O)cc1,17.2 µM (active)
4,CC1=C(/C=C/C(C)=C/C=C/C(C)=C/C=O)C(C)(C)CCC1,30.5 µM (active)
5,Oc1ccc(C2(c3ccc(O)cc3)CC3CC2C2CCCC32)cc1 (stereo not drawn),33 µM (active)
6,O=C1c2c(O)ccc(Nc3ccc(CCO)cc3)c2C(=O)c2c([N+](=O)[O-])ccc(O)c21,54.5 µM (active)
7,COc1cc(-c2ccc(N=C=O)c(OC)c2)ccc1N=C=O,inactive
8,Cc1nc(-c2ccc3c(c2)CCN(CCC2CCC(NC(=O)/C=C/c4ccc(F)cc4)CC2)CC3)no1 (stereo not drawn),inactive
9,CC[C@H]1O[C@]2(CC[C@@H]1C)C[C@@H]1C[C@@H](C/C=C(\C)C[C@@H](C)/C=C/C=C3\CO[C@@H]4[C@H](O)C(C)=C[C@@H](C(=O)O1)[C@]34O)O2,27.1 µM (active)
10,NC(=O)NS(=O)(=O)c1ccc(N)cc1,inactive
11,Cc1cc(O)c(C(C)(C)C)cc1Sc1cc(C(C)(C)C)c(O)cc1C,30.6 µM (active)
12,CCC1OCC(COc2ccc(Oc3ccccc3)cc2)O1 (stereo not drawn),inactive
13,CCN(C(=O)c1cc(C)cc(OC[C@H](C)Nc2ccncc2)c1)C(C)C,inactive
14,CCOC(=O)O[C@H](C)OC(=O)c1ccc2c(c1)cc(C(=O)NC1CCN(C(C)C)CC1)n2Cc1cc(-c2ccc(Cl)s2)on1,18.1 µM (active)
15,OCCCCCCCCCCCCBr,inactive
16,Oc1ccc2cc(SSc3ccc4cc(O)ccc4c3)ccc2c1,54.5 µM (active)
17,CCCCCCCCn1sc(Cl)c(Cl)c1=O,5.45 µM (active)
18,CCCC(=O)OC[C@@H](OC(=O)CCC)[C@@H](OC(=O)CCC)[C@H](Cn1c2nc(=O)[nH]c(=O)c-2nc2cc(C)c(C)cc21)OC(=O)CCC,inactive

row,SMILES,Potency
1,O=[N+]([O-])c1ccccc1Nc1ccccc1,inactive
2,Cc1cc(O)c(Cl)c(C)c1Cl,61.1 µM (active)
3,O=C1C=CC(=O)N1c1ccc(Cc2ccc(N3C(=O)C=CC3=O)cc2)cc1,9.69 µM (active)
4,CNCc1cc(F)ccc1Oc1ccc(Cl)c(Cl)c1,inactive
5,O=C(O)c1c(Cl)cccc1Cl,inactive
6,Cc1cc(O)c(C(C)(C)C)cc1C(C)(C)C,54.5 µM (active)
7,CSc1ccc(/C=C2/C(C)=C(CC(=O)O)c3cc(F)ccc32)cc1,inactive
8,O=C(OCC1CO1)C1CCCCC1C(=O)OCC1CO1 (stereo not drawn),48.6 µM (active)
9,O=C1C=CC(=O)N1,9.95 µM (active)
10,CCCCCCCCCCn1cc[n+](CCCCCCCCCC)c1C,24.4 µM (active)
11,CCC(Cl)C(Cl)C(Cl)CC(Cl)C(Cl)C(C)Cl (stereo not drawn),inactive
12,CC(=O)SC[C@@H](Cc1ccccc1)C(=O)NCC(=O)OCc1ccccc1,inactive
13,Cc1cc(C2CCCCC2)n(O)c(=O)c1,12.7 µM (active)
14,N=C1N=C(N)c2cc3ccccc3cc21,61.1 µM (active)
15,CCC1=C[C@@H]2CN(C1)Cc1c([nH]c3ccccc13)[C@@](C(=O)OC)(c1cc3c(cc1OC)N(C)[C@H]1[C@@](O)(C(=O)OC)[C@H](OC(C)=O)[C@]4(CC)C=CCN5CC[C@]31[C@@H]54)C2,inactive
16,O=C(Nc1ccc(Oc2ccc(Cl)cc2)c(Cl)c1)c1cc(I)cc(I)c1O,inactive
17,CNc1ccc(O)cc1,19.3 µM (active)

# Molecular target: Aryl hydrocarbon receptor (Homo sapiens) (UniProt P35869)
# Sequence (P35869 whole entry, looked up): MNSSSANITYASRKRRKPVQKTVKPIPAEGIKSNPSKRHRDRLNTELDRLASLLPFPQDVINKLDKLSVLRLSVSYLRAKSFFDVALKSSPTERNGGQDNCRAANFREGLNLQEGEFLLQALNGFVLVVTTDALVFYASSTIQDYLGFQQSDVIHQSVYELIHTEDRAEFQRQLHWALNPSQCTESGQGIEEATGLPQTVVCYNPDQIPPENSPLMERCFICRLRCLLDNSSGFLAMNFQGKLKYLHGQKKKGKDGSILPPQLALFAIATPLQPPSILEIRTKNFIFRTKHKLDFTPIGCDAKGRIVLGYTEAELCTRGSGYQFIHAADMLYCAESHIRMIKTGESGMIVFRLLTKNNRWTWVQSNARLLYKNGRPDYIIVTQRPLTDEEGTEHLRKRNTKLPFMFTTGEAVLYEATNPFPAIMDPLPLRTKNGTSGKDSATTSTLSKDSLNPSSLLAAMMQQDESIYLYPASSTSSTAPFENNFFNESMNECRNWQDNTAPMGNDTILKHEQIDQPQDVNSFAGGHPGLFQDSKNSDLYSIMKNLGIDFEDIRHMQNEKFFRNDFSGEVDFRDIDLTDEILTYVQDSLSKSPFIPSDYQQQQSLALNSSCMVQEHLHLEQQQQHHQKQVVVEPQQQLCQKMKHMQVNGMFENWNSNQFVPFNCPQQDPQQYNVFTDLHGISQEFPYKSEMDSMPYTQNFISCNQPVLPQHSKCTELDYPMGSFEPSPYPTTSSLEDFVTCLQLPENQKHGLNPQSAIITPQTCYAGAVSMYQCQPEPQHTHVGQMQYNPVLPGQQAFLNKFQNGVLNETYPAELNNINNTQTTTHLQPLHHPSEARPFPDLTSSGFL
# Assay: qHTS assay to identify small molecule that activate the aryl hydrocarbon receptor (AhR) signaling pathway (AID 743085); note: nearly all actives have a fitted effect of over 15% in size
# Conditions: HepG2 AhR-luc (HG2L7.5c1), luciferase, 24 h; series mostly up to 70.3 µM
# Outline: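 Reporter assay in engineered HepG2 line HG2L7.5c1, whose plasmid carries twenty dioxin responsive elements upstream of firefly luciferase. Treatment lasted 24 h at 37C; ONE-Glo luminescence gauged induction.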
row,SMILES,Potency
1,Oc1ccc(N=Nc2ccccc2)cc1,61.9 µM (active)
2,CCCCCCCCCCCCCCCCCC[N+](C)(C)Cc1ccccc1,inactive
3,COc1ccc(C(=O)/C(Br)=C\C(=O)O)cc1,inactive
4,CC1=C(/C=C/C(C)=C/C=C/C(C)=C/C=O)C(C)(C)CCC1,inactive
5,Oc1ccc(C2(c3ccc(O)cc3)CC3CC2C2CCCC32)cc1 (stereo not drawn),inactive
6,O=C1c2c(O)ccc(Nc3ccc(CCO)cc3)c2C(=O)c2c([N+](=O)[O-])ccc(O)c21,6.86 µM (active)
7,CC[C@H]1O[C@]2(CC[C@@H]1C)C[C@@H]1C[C@@H](C/C=C(\C)C[C@@H](C)/C=C/C=C3\CO[C@@H]4[C@H](O)C(C)=C[C@@H](C(=O)O1)[C@]34O)O2,inactive
8,Cc1cc(O)c(C(C)(C)C)cc1Sc1cc(C(C)(C)C)c(O)cc1C,inactive
9,CCN(C(=O)c1cc(C)cc(OC[C@H](C)Nc2ccncc2)c1)C(C)C,inactive
10,CCOC(=O)O[C@H](C)OC(=O)c1ccc2c(c1)cc(C(=O)NC1CCN(C(C)C)CC1)n2Cc1cc(-c2ccc(Cl)s2)on1,inactive
11,CCCCCCCCn1sc(Cl)c(Cl)c1=O,inactive
12,CCCC(=O)OC[C@@H](OC(=O)CCC)[C@@H](OC(=O)CCC)[C@H](Cn1c2nc(=O)[nH]c(=O)c-2nc2cc(C)c(C)cc21)OC(=O)CCC,inactive
13,Cc1cc(O)c(Cl)c(C)c1Cl,inactive
14,O=C1C=CC(=O)N1c1ccc(Cc2ccc(N3C(=O)C=CC3=O)cc2)cc1,inactive
15,CNCc1cc(F)ccc1Oc1ccc(Cl)c(Cl)c1,inactive
16,Cc1cc(O)c(C(C)(C)C)cc1C(C)(C)C,inactive
17,CSc1ccc(/C=C2/C(C)=C(CC(=O)O)c3cc(F)ccc32)cc1,9.44 µM (active)
18,O=C1C=CC(=O)N1,inactive
19,CCCCCCCCCCn1cc[n+](CCCCCCCCCC)c1C,inactive
20,Cc1cc(C2CCCCC2)n(O)c(=O)c1,inactive
21,N=C1N=C(N)c2cc3ccccc3cc21,11.2 µM (active)
22,CCC1=C[C@@H]2CN(C1)Cc1c([nH]c3ccccc13)[C@@](C(=O)OC)(c1cc3c(cc1OC)N(C)[C@H]1[C@@](O)(C(=O)OC)[C@H](OC(C)=O)[C@]4(CC)C=CCN5CC[C@]31[C@@H]54)C2,inactive
23,CNc1ccc(O)cc1,61 µM (active)
